Compound activity (PubChem)
CYP2C19 inh – blockers of cytochrome P450 2C19 activity – biochemical, luminescence, ADME assay, primary screen | inhibition, % at 5 µM | hit rate 21% among 96,000 | CYP2C19 Supersomes, luciferin-H EGE luminescence, 30 min | P33261;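 active means CYP2C19 inhibition above a set limit at 5 µM in the primary screen, cut at about 50% in these data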;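 further: plate controls were negative control wells for no effect and 2.5 mM tranylcypromine positive control for full effect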
Target sequence (P33261 whole entry, looked up): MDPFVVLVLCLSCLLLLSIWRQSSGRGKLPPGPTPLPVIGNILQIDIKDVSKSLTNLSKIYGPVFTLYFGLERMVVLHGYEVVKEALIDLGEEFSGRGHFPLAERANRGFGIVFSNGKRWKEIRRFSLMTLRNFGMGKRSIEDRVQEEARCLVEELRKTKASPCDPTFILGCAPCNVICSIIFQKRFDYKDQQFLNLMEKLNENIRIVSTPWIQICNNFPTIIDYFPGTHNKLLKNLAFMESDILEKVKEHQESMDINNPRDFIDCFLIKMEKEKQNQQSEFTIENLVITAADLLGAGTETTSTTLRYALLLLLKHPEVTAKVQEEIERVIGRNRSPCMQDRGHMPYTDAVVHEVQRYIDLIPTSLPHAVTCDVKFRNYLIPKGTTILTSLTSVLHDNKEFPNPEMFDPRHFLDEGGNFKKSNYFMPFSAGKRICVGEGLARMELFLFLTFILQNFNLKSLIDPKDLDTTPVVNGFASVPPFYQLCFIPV
CYP2C19 activ – human CYP2C19 activators, primary screen, biochemical, luminescence; AID 1025, 2008; Cytochrome P450 2C19 (Homo sapiens), P33261; 96,000 tested, under 10 active; recombinant CYP2C19, luciferin-H EGE luminescence; stronger effect = higher value; 0 = fully inhibited enzyme, 1 = untreated enzyme; activation factor at 5 µM;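 active means activation factor of at least 2 at 5 µM in the primary screen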;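 further: 0 = wells with 2.5 mM tranylcypromine and 1 = vehicle-only wells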
PostGolgi yeast – phenotypic screen on post-Golgi transport, primary screen | post-Golgi transport phenotypic cell assay | inhibition, % at 10 µM | hit rate 0.9% among 98,000;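 further: yeast cells grown in 1536-well plates; yeast grown about 18 h at 30C before absorbance read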
CYP2C9 activ – human CYP2C9 activators, primary screen, biochemical, luminescence. AID 1024, 2008. recombinant CYP2C9, luciferin-H conversion; stronger effect = higher value; factor 1 = untreated enzyme, 0 = blocked. Cytochrome P450 2C9 (Homo sapiens), P11712. activation factor at 5 µM. hit rate 1.4% among 96,000;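 active means activation factor of 2 or more for CYP2C9 at a 5 µM dose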;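 further: 0 = sulfaphenazole-blocked wells and 1 = vehicle-only wells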
CYP2C9 inh – blockers of cytochrome P450 2C9 activity – biochemical, luminescence, ADME assay, primary screen | P11712 | inhibition, % at 5 µM | hit rate 20% among 96,000 | AID 777, 2007 | CYP2C9 Supersomes, luciferin-H conversion;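 active means blocking of liver enzyme CYP2C9 beyond about 50% at 5 µM, limit read from the data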
PostGolgi ctrl – growth inhibition of yeast control strain, primary screen, counter-screen for post-Golgi transport modulator project. efflux-deficient yeast background strain, growth absorbance A615, 16 h. inhibition, % at 10 µM. hit rate 5% among 98,000
An asterisk follows results filed as active. A selection: hits, their analogues and other compounds. The true share with any hit is near 32%. Unless noted, no stated cut-off is given here; in the data, active means inhibition above about 30%; inactive means the rest.

Results for CCc1c(C#N)c(SCCC(=O)Nc2cccc(OC)c2)nc2c1C(=O)CC(C)(C)C2 ?
CYP2C19 inh: 97.9*; CYP2C19 activ: 0; PostGolgi yeast: 6.9; CYP2C9 activ: 0; CYP2C9 inh: 98.4*; PostGolgi ctrl: 0.3

Results for CCCCCn1c(N)c(-c2nc3ccccc3s2)c2c([N+](=O)[O-])nn(CC)c(=O)c21 ?
CYP2C19 inh: -1.7; CYP2C19 activ: 1; PostGolgi yeast: -4.6; CYP2C9 activ: 0.3; CYP2C9 inh: 72.4*; PostGolgi ctrl: 7.5

Results for COc1ccc(C(c2nnnn2C(C)(C)C)N2CCN(C)CC2)cc1OC (stereo unspecified) ?
CYP2C19 inh: -4.1; CYP2C19 activ: 1; PostGolgi yeast: 0.8; CYP2C9 activ: 1.1; CYP2C9 inh: -6.4; PostGolgi ctrl: -1.2

Results for Cn1c(-c2ccc(Br)cc2)cnc1NCc1cccnc1 ?
CYP2C19 inh: 37.1; CYP2C19 activ: 0.6; PostGolgi yeast: 1.5; CYP2C9 activ: 0.8; CYP2C9 inh: 23.0; PostGolgi ctrl: -6.9

What do the screens show for `Cc1oc(CC(C)C)c(CN)c1C(=O)O`?
CYP2C19 inh: 4.8; CYP2C19 activ: 1; PostGolgi yeast: -9.1; CYP2C9 activ: 0.9; CYP2C9 inh: 8.5; PostGolgi ctrl: 2.2

What do the screens show for `O=C(Nc1cccc(C(F)(F)F)c1)c1ccc2nc(N3C(=O)CCC3=O)sc2c1`?
CYP2C19 inh: 12.4; CYP2C19 activ: 0.9; PostGolgi yeast: -8.7; CYP2C9 activ: 1.1; CYP2C9 inh: -8.6; PostGolgi ctrl: 3.0

What do the screens show for `O=C(Nc1ccccc1N1CCN(C(=O)c2ccc(Cl)cc2)CC1)c1cccnc1`?
CYP2C19 inh: 88.0*; CYP2C19 activ: 0.1; PostGolgi yeast: 5.1; CYP2C9 activ: 0.1; CYP2C9 inh: 93.1*; PostGolgi ctrl: 18.3

Results for Cc1ccc(N2Cc3ccccc3OC(C)C2=O)cc1 (stereo unspecified) ?
CYP2C19 inh: 99.5*; CYP2C19 activ: 0; PostGolgi yeast: 4.6; CYP2C9 activ: 0.2; CYP2C9 inh: 85.0*; PostGolgi ctrl: 7.1

Results for Cc1nn(-c2ccccc2)c(C)c1C(=O)OCC(=O)NC(=O)NC1CCCC1 ?
CYP2C19 inh: 29.9; CYP2C19 activ: 0.7; PostGolgi yeast: -0.9; CYP2C9 activ: 0.5; CYP2C9 inh: 47.0; PostGolgi ctrl: 5.9

How did COc1ccc(Cl)cc1C(=O)NCC(C)C do in these assays?
CYP2C19 inh: 13.6; CYP2C19 activ: 0.9; PostGolgi yeast: 7.3; CYP2C9 activ: 3.1*; CYP2C9 inh: -212.8; PostGolgi ctrl: 4.5

How did Cc1cccc(NC(=O)CN(C)S(=O)(=O)c2cccc3nsnc23)c1C do in these assays?
CYP2C19 inh: 60.0*; CYP2C19 activ: 0.4; PostGolgi yeast: 4.0; CYP2C9 activ: 1.4; CYP2C9 inh: -38.0; PostGolgi ctrl: -1.1

How did O/N=C/c1cccn1-c1ccc(O)cc1 do in these assays?
CYP2C19 inh: 45.8; CYP2C19 activ: 0.5; PostGolgi yeast: -2.6; CYP2C9 activ: 3*; CYP2C9 inh: -198.7; PostGolgi ctrl: -4.3

How did O=C(Cn1c(=O)oc2ccccc21)N1CCN(c2ccc(N3CCOCC3)nn2)CC1 do in these assays?
CYP2C19 inh: 4.4; CYP2C19 activ: 1; PostGolgi yeast: 2.6; CYP2C9 activ: 1.1; CYP2C9 inh: -10.5; PostGolgi ctrl: -7.2

How did COc1ccccc1N1CCN(S(=O)(=O)c2ccccc2)CC1 do in these assays?
CYP2C19 inh: 92.1*; CYP2C19 activ: 0.1; PostGolgi yeast: 6.0; CYP2C9 activ: 0.1; CYP2C9 inh: 86.2*; PostGolgi ctrl: 27.9

What do the screens show for `Cc1cccc(C(=O)NC2CCN(CC(=O)N3CCOCC3)CC2)c1`?
CYP2C19 inh: -6.4; CYP2C19 activ: 1.1; PostGolgi yeast: 4.0; CYP2C9 activ: 1; CYP2C9 inh: -0.9; PostGolgi ctrl: 11.8

How did COc1ccc(N2CCN(CCNC(=O)C3CCN(S(=O)(=O)c4cccs4)CC3)CC2)cc1 do in these assays?
CYP2C19 inh: 7.7; CYP2C19 activ: 0.9; PostGolgi yeast: -5.1; CYP2C9 activ: 0.9; CYP2C9 inh: 12.2; PostGolgi ctrl: -5.7

How did Cn1c(SCC(=O)NCCNC(=O)CSc2nnc(C(F)(F)F)n2C)nnc1C(F)(F)F do in these assays?
CYP2C19 inh: 1.1; CYP2C19 activ: 1; PostGolgi yeast: 1.9; CYP2C9 activ: 1; CYP2C9 inh: -3.1; PostGolgi ctrl: 1.0

Results for CCOC(=O)c1cc2c(C(F)(F)F)cc(-c3ccccc3)nc2o1 ?
CYP2C19 inh: 7.2; CYP2C19 activ: 0.9; PostGolgi yeast: -2.7; CYP2C9 activ: 0.7; CYP2C9 inh: 25.3; PostGolgi ctrl: 7.3

How did CC1(C)CC(=O)c2c(oc3cc(O)c(O)cc23)C1 do in these assays?
CYP2C19 inh: 2.5; CYP2C19 activ: 1; PostGolgi yeast: -0.7; CYP2C9 activ: 3.2*; CYP2C9 inh: -216.3; PostGolgi ctrl: 4.0

What do the screens show for `CCCCOc1ccc(-c2cc(C(=O)NNC(=S)NCC)c3ccccc3n2)cc1`?
CYP2C19 inh: 20.0; CYP2C19 activ: 0.8; PostGolgi yeast: -4.3; CYP2C9 activ: 0.8; CYP2C9 inh: 21.5; PostGolgi ctrl: 8.3

Results for O=C(/C=C/c1ccc(Cl)cc1)N1CCN(c2ncccn2)CC1 ?
CYP2C19 inh: 10.0; CYP2C19 activ: 0.9; PostGolgi yeast: 6.9; CYP2C9 activ: 0.9; CYP2C9 inh: 10.3; PostGolgi ctrl: -2.4

How did CC(=O)Nc1cc(NC(C)=O)cc(C(=O)NC(C)(C)C)c1 do in these assays?
CYP2C19 inh: 1.2; CYP2C19 activ: 1; PostGolgi yeast: 6.9; CYP2C9 activ: 0.9; CYP2C9 inh: 10.4; PostGolgi ctrl: 5.1

Results for CC(SC1=NCCS1)C(=O)Nc1nnc(-c2ccc(F)cc2)s1 (stereo unspecified) ?
CYP2C19 inh: 3.4; CYP2C19 activ: 1; PostGolgi yeast: 5.4; CYP2C9 activ: 0.9; CYP2C9 inh: 5.7; PostGolgi ctrl: 27.0

What do the screens show for `Cc1cc(S(=O)(=O)N2CCN(Cc3ccccc3)CC2)c(C)s1`?
CYP2C19 inh: 98.6*; CYP2C19 activ: 0; PostGolgi yeast: -7.8; CYP2C9 activ: 0.4; CYP2C9 inh: 61.9*; PostGolgi ctrl: 7.3

What do the screens show for `CCOc1cc(NC(=O)CC(C)C)c(OCC)cc1NC(=O)CCn1nnc2ccccc21`?
CYP2C19 inh: -2.5; CYP2C19 activ: 1; PostGolgi yeast: -4.4; CYP2C9 activ: 1; CYP2C9 inh: 1.9; PostGolgi ctrl: 1.5

Results for O=C(c1c(F)cccc1F)N1CCN(c2ncccn2)CC1 ?
CYP2C19 inh: 23.0; CYP2C19 activ: 0.8; PostGolgi yeast: 11.5; CYP2C9 activ: 0.3; CYP2C9 inh: 65.3*; PostGolgi ctrl: 3.5

Results for CCOC(=O)c1cc(NC(=O)OC)c(C)nc1C ?
CYP2C19 inh: -3.8; CYP2C19 activ: 1; PostGolgi yeast: -4.2; CYP2C9 activ: 1.2; CYP2C9 inh: -21.1; PostGolgi ctrl: 6.4

How did COc1ccc(-n2c(SCC(=O)N3CCN(c4ccccc4)CC3)nc3c(c2=O)SCC3)cc1 do in these assays?
CYP2C19 inh: 57.0*; CYP2C19 activ: 0.4; PostGolgi yeast: 0.2; CYP2C9 activ: 0.3; CYP2C9 inh: 69.7*; PostGolgi ctrl: 22.6
